In PubChem BioAssay AID652039 (The Scripps Research Institute Molecular Screening Center, 2013) one finds activation data, which are given here for 84 compounds.

Structures are written as SMILES. Screen size: about 370,000 compounds; about 3,300 (0.89%) were called active. The sample as a whole holds a higher share of actives than the screen did. Unmarked numbers belong to inactive results.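 How the source made its calls: active means activation above the mean of all tested compounds plus 3 SD, computed per campaign excluding outliers beyond control limits (cut at about 13% in these data); inactive means the rest.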

Kallikrein-7 (Homo sapiens), sequence (P49862 whole entry, looked up): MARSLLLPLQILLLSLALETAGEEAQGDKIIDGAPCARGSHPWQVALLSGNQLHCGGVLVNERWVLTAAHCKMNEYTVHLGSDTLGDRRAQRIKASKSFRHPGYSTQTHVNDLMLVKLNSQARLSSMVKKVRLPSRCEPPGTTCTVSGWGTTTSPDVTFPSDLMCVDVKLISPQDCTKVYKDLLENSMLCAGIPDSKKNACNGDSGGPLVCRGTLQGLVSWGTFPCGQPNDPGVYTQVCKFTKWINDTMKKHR

The assay addresses Kallikrein-7 (Homo sapiens) (UniProt P49862). Nature of the assay: proKLK7 zymogen activators, primary screen, biochemical, fluorescence intensity (AID 652039). The following applies: purified proKLK7, EDANS-DABCYL substrate fluorescence; at 7 µM; stronger effect = higher value; 100% is mature enzyme control, 0% vehicle.
Turning to `O=S1(=O)c2c(cccc2N2CCSCC2)Oc2ccccc2CN1Cc1cn(Cc2ccc(F)cc2)nn1`, the activation was -2.26%.
With `CN(C(=O)c1cc2c(=O)n3ccccc3nc2s1)C1CCCCC1` the figure was 25.8% (active).
With `CN(C)S(=O)(=O)c1cccc(C(=O)N/N=C\c2ccco2)c1` the figure was -0.04%.
The figure for `C/C=C(/C)C(=O)OC1Cc2c(ccc3ccc(=O)oc23)OC1(C)C` (centres undefined) is 0.3%.
For the compound `COC(=O)[C@]12C[C@H](CC(=O)NCc3cccs3)C(=O)N(CCc3ccc(OC)c(OC)c3)C1=C[C@H](C(C)C)O[C@@H]2C1CC1`, the activation is 0.65%.
With `CCN(CC)CCCNC(=O)c1cc2c(=O)[nH]c3ccc(C)cc3c2s1` the figure was 23.3% (active).
The figure for `CCOC(=O)[C@]12CCCC=C1N(Cc1ccc(OC)cc1)C(=O)[C@@H]2CC(=O)NCc1cccs1` is -0.38%; for `Cc1ccc(-c2noc(-c3ccccc3C(=O)NCC3CCCO3)n2)cc1` (centres undefined) it is 0.54%.
The figure for `CN(C(=O)c1ccccc1)c1nccnc1C#N` is -0.08%; for `CNc1cncc(-c2cccc(C(=O)N3CCOCC3)c2)n1` it is 49.4% (active).
On to `CC(=O)N1CCc2cc(S(=O)(=O)NCCC(=O)N3CCCC3)ccc21`, for which the activation was 0.03%.
Regarding `COc1ccc(C(=O)OCCN2CCN(C3CN(Cc4cn(Cc5ccccc5F)nn4)S(=O)(=O)C3)CC2)cc1OC` (centres undefined), the activation is 0%.
The figure for `C=CCN1C(=O)[C@@H](CC(=O)NCCCCc2ccccc2)[C@]2(C(=O)OCC)CCCCC/C=C/12` is 0.05%; for `Cc1ccc2nc(-c3ccc(CN4CCC(n5cc(-c6ccccc6)[nH]c5=O)CC4)cc3)c(-c3ccccc3)nc2c1` it is -16.7%; for `CC1CCN(c2oc(-c3ccccc3F)nc2C#N)CC1` it is -0.12%.
Consider `Cc1cc(=O)oc2c3c(cc(OCC(=O)NCC(O)c4ccccc4)c12)OC(C)(C)CC3` (centres undefined), for which the activation was -10.6%.
Take `NS(=O)(=O)c1ccc(NC(=O)/C=C/c2ccccc2Cl)cc1`: the activation was 3.16%.
Turning to `CN(C)Cc1cn(-c2ccc(-c3noc4c3C(=O)N(CC(=O)N3CCOCC3)CC4)cc2)nn1`, the activation is -0.76%.
The figure for `O=S(=O)(c1ccccc1)N1CCC(c2nc3ccccc3o2)CC1` is -0.13%; for `Cc1ccc(NC(=O)c2cc(C)nn2-c2ccccc2)c(C)c1` it is 0.15%.
With `O=C(CSc1nc2ccccc2n1Cc1ccccc1Cl)N/N=C\c1c[nH]c2ccccc12`, the activation was 0.56%.
As to `COc1ccc(-n2c(SCC(=O)Nc3ccc4c(c3)OCCO4)nnc2-c2ccc(Cl)cc2)cc1`, the activation is -0.65%.
The figure for `Cc1cc(C)nc(Nc2n[nH]c(-c3ccccc3N)n2)n1` is 6.37%; for `CC(C)N1CCCCC(NC(=O)C(C)(C)C)C1=O` (centres undefined) it is -0.28%.
The figure for `Cc1coc2c1c(C)cc1oc(=O)c(CC(=O)NCC(=O)N[C@H](C(=O)O)C(C)C)c(C)c12` is 21.3% (active).
On to `CC(C)Oc1cc(F)ccc1-c1cc(C(=O)Nc2cccc(Cl)c2)[nH]n1`, for which the activation is -0.65%.
With `CCCNC(=O)Nc1ccc2c(c1)C(=O)N(C)[C@H]1CC[C@H](CC(=O)NCC3CCCCC3)O[C@@H]1CO2` the figure was 0.14%; with `COC(=O)C[C@@H]1CC[C@H]2[C@@H](COc3ccc(NS(=O)(=O)CC(F)(F)F)cc3C(=O)N2C)O1`, -0.11%; with `CCOCCCNC(=O)c1cc2c(=O)n3ccccc3nc2s1`, 40.6% (active).
With `CN(CCO)c1cccc2c1S(=O)(=O)N(Cc1cn(Cc3ccc(C(F)(F)F)cc3)nn1)Cc1ccccc1O2`, the activation is 1.21%.
Take `COc1cc(Cl)c(C)cc1NC(=O)COC(=O)c1cc(SC)ccc1Cl`: the activation was -0.31%.
With `COc1ccc2nc(Nc3nc4cc5c(cc4s3)OCCO5)sc2c1` the figure was 17.3% (active); with `C#CCN([C@H](C(=O)OC)C(C)CC)S(=O)(=O)c1ccccc1Br` (some centres undefined), 0.19%; with `Cc1nn2c(=O)cc(COC(=O)c3ccc(NC(=O)C(C)(C)C)cc3)nc2s1`, -0.47%.
The figure for `Cc1nc2ccccc2nc1CC(O)(c1ccccc1)c1ccccc1` is -0.46%; for `CC(=O)C1(C(=O)Nc2nccs2)CC(c2ccccc2C(F)(F)F)=NO1` (centres undefined) it is 1.07%.
With `COCC(C)OC(=O)c1c(N)n(CCCN2CCOCC2)c2nc3ccccc3nc12` (centres undefined) the figure was 16.3% (active); with `COc1ccc(CCNC(=O)c2cc3sccc3n2C)cc1OC`, -0.31%; with `O=C(NC1CCCCN(Cc2ccc(Cl)cc2)C1=O)c1ccc(Br)cc1` (centres undefined), -0.15%.
Turning to `Cc1cc2nc3c(=O)[nH]c(=O)nc-3n(C[C@H](O)[C@H](O)[C@H](O)CO)c2cc1C`, the activation is -49.4%.
With `CC(C)(C)C(=O)Nc1ccc(-c2cn3cccnc3n2)cc1` the figure was 65.9% (active); with `CCOC(=O)N1CCN(C(=O)C[C@@H]2C(=O)N(CCc3ccc(Cl)cc3)C3=CCCC[C@]32C(=O)OCC)CC1`, 0.7%; with `O=C(NCCN1CCN(Cc2ccccc2)CC1)c1cc2c(=O)[nH]c3ccccc3c2s1`, -1.14%.
For `COCCCNC(=O)/C(C#N)=C/c1c(N2CCCCCC2)nc2ccccn2c1=O`, the activation is 8.31%.
Regarding `Cc1ccc(Cn2cc(CN3[C@@H](CC(C)C)COc4ccc(Cl)cc4S3(=O)=O)nn2)cc1`, the activation is 0.91%.
With `COC(=O)C[C@@H]1CC[C@@H]2[C@H](COc3ccc(NC(=O)c4cccc(F)c4)cc3C(=O)N2C)O1` the figure was -0.18%; with `O=C1c2ccccc2NC(c2ccccn2)N1NS(=O)(=O)c1ccccc1` (centres undefined), 10.7%; with `C=CCN1C(=O)[C@@H](CC(=O)N2CCN(C(=O)c3ccco3)CC2)[C@]2(C(=O)OC)CCCCC=C12`, 0.64%.
As for `CCOc1c2ccc(C(=O)NCc3ccc4c(c3)OCO4)cc2nn1C`, the activation is 16.6% (active).
With `CN[C@H]1C[C@H]2c3cc(N4CCOCC4)ccc3CCN2C[C@H]1[C@H](C)O` the figure was -0.23%; with `CC(C)(C)c1ccc(CSc2nnc(-c3cccs3)o2)cc1`, -0.23%; with `O=C(CSc1nc2ccccc2s1)NN=Cc1ccc(O)cc1O`, -0.66%.
The figure for `CCN(C(=O)[C@@H](C1CC1)[C@@H](O)c1ccc2ccccc2c1)c1ccccc1` is 0.13%; for `COc1cc(C)ccc1OCC(=O)OCC(=O)c1ccc[nH]1` it is -0.43%.
With `C[C@@H]1ON(C)[C@H]2C[C@H]3c4[nH]c5cccc(-c6ccc7c(c6)OCO7)c5c4CCN3C[C@@H]12` the figure was 0.38%; with `COc1ccc(S[C@]2(C(=O)N(C)C)CC(=O)N(c3ccc(OC)cc3)[C@@H]2c2ccc(OC)cc2)cc1`, 0.22%.
Take `CC(C)Oc1ccc(CCc2nnc(SCC(=O)O)n2-c2ccccc2)cc1`: the activation was 0.35%.
With `Cc1nc2ccc(N)nc2nc1C` the figure was 55.8% (active); with `CCN1CCCC1CNC(=O)c1ccc2c(c1)NC(=O)/C(=C\c1ccccc1F)S2` (centres undefined), 0.44%; with `CCc1cc(=O)oc2cc(C)cc(OC(C)C(=O)O)c12` (centres undefined), 3.59%.
With `Cc1ccc(-n2c(SCC(=O)Nc3cccc4ccccc34)nnc2-c2ccccn2)cc1` the figure was -0.1%.
With `Cc1cccc(C)c1NC(=O)COC(=O)c1c(C)nn(-c2ccccc2)c1C`, the activation is 0.05%.
Consider `Clc1ccc(-n2c(SC/C=C/c3ccccc3)nnc2-c2ccco2)cc1`, for which the activation is 0.14%.
The figure for `COc1cccc(-c2nc3n(n2)C(c2ccccc2Cl)C(C(N)=O)=C(C)N3)c1` (centres undefined) is 0.67%; for `CNc1cncc(-c2ccc(NS(C)(=O)=O)cc2)n1` it is 128% (active).
As for `Cc1ccc(C2Nc3ccccc3C(=O)N2CCN2CCNC2=O)cc1` (centres undefined), the activation was 39.3% (active).
With `COc1ccc(C2CC(c3cccs3)Nc3nnnn32)cc1` (centres undefined) the figure was 0.65%.
With `Cc1c(C)c2c(OCC(=O)NCCCO)cc3c(c2oc1=O)CCC(C)(C)O3` the figure was 40.1% (active); with `COc1ccc(-c2ccnc(SCC(=O)N3CCOCC3)n2)cc1`, 0.01%.
For `N#Cc1nc(Cc2cccc3ccccc23)oc1NCc1ccc2c(c1)OCO2`, the activation is 0.74%.
As to `O=C(Nc1ccc(Br)cc1)OCCN1C(=O)CCC12CCC(c1ccccc1)CC2` (centres undefined), the activation is 0.49%.
The figure for `Cc1cc2nc(C(F)(F)F)cc(-c3cccs3)n2n1` is -1.33%; for `CCCCCn1c(=O)c(C(=O)OCC)c(Cl)c2ccccc21` it is 27.6% (active); for `Cc1cc(C)c2c(n1)nn1c(-n3ccnc3)cc(C)nc21` it is 15.7% (active).
The figure for `O=C(O)c1cnn2c(C(F)(F)F)cc(-c3ccccc3)nc12` is -0.59%; for `COC(=O)[C@]12C[C@H](CC(=O)N3CCOCC3)C(=O)N(Cc3ccc(Cl)cc3Cl)C1=C[C@H](COCc1ccccc1)O[C@@H]2C` it is 0.05%; for `O=C(CCl)NC1CCCCN(Cc2cccc(C(F)(F)F)c2)C1=O` (centres undefined) it is -0.51%.
The figure for `C=CCn1c(SCC(N)=O)nnc1-c1ccccc1OC` is -0.28%; for `Cc1cc(N2CCOCC2)nc2ccc(NC(=S)N3CCN(Cc4ccccc4)CC3)cc12` it is 16.8% (active); for `Cc1c(OC(C)C(=O)N[C@@H](Cc2ccccc2)C(=O)O)ccc2c3c(c(=O)oc12)CCCC3` (some centres undefined) it is -18.9%.
For `Cc1cc(=O)oc2c3c(cc(OCC(=O)N[C@H](C(=O)O)c4ccccc4)c12)OC(C)(C)CC3`, the activation was 47.5% (active).
With `COC(=O)C[C@@H]1CC[C@@H]2[C@@H](COc3ccc(NC(=O)Nc4ccc(F)c(F)c4)cc3C(=O)N2C)O1` the figure was 0.06%; with `COC(=O)[C@@]12CCCCC3=C1N(CCC3)C(=O)[C@H]2CC(=O)NCc1cccc2ccccc12`, 0.65%; with `CCOC(=O)C1(Cc2ccccc2)CCN(Cc2cn(C(C)=O)c3ccccc23)CC1`, 0.56%.
